40 compounds from PubChem BioAssay (NCI) can be followed below.

About 83,000 compounds went through this panel and 20% of them were active in at least one assay; those are over-represented in the sample as a whole.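 Compound tested at a single concentration for 48 hours in 96-well plates; a percent growth value below 10 was scored as active.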 Unmarked numbers belong to inactive results. The source made the active and inactive calls.

The assay deals with MDA-MB-468 breast. Put plainly: NCI-60 one-dose screen, 48 h (100 = growth as untreated, 0 = no growth, -100 = all killed). The conditions noted are these: 10 µM unless noted.
In the case of `CC(C)(C)n1cc(-c2ccnc(NCCNS(=O)(=O)c3ccc(C(F)(F)F)cc3)c2)c(-c2cccc(O)c2)n1`, the growth is 36.8%.

Consider `C#CC#CC#CC#CC#CC#CC#CC#CCC1OC[C@H](COC(=O)O[C@@H](C(=O)O[C@H]2C[C@@]3(O)[C@@H](OC(=O)c4ccccc4)[C@@H]4[C@]5(OC(C)=O)CO[C@@H]5C[C@H](O)[C@@]4(C)C(=O)[C@H](OC(C)=O)C(=C2C)C3(C)C)[C@@H](NC(=O)c2ccccc2)c2ccccc2)O1` (stereo not given in full), for which the growth is 8.69% (active).

As for `COc1ccc(/C=C/c2nc(Nc3ccc(S(=O)(=O)Nc4cc(C)on4)cc3)c3ccccc3n2)cc1`, the growth was 29.9%.

For `Cc1ccc(-n2nnnc2N)c(C)c1`, the growth is 115%.

For the compound `CCCCC1COc2cccc3c2N1C=C/C3=C\C(=O)N(C)c1ccccc1` (stereo not given), the growth is 18.8%.

Turning to `NC1=Nc2cc(OCCCN3Cc4ccccc4C3)c(OCC3CC3)cc2C12CCCC2`, the growth is 31.9%.

`NC(=O)N1N=C(c2cc3ccccc3oc2=O)CC1c1cn(-c2ccccc2)nc1-c1ccc(Cl)cc1` (stereo not given): the growth was 36.9%.

In the case of `Cc1ccc(NC(=O)Nc2cccnc2)cc1NC(=O)Nc1cccnc1`, the growth is 71%.

Consider `Cc1cc(Br)c2nsnc2c1[N+](=O)[O-]`, for which the growth was -24.6% (active).

`COc1ccc(CCNC(=O)COc2cc3c(Nc4ccc(F)c(Cl)c4)ncnc3cc2OC)cc1OC`: the growth was -10.1% (active).

As to `O=C(NC1CCCC1)c1ccc(N2CCC(NCc3cccc(C(F)(F)F)c3)CC2)cc1`, the growth was 77.7%.

Regarding `Clc1ccc2c(NCCCn3ccnc3)c3oc4ccc(Cl)cc4c3nc2c1`, the growth was 31.3%.

With `OCCNc1nc(Nc2ccc(C3=NN(c4cc(Cl)cc(Cl)c4)C(c4ccc(C(F)(F)F)cc4)C3)cc2)nc(N2CCOCC2)n1` (stereo not given), the growth was 66.7%.

For `Nc1ccc(NC(=O)c2ccccc2)c2c1C(=O)c1ccccc1C2=O`, the growth was 107%.

On to `O=c1c2cccc3c(NC4CCCCC4)ccc(c32)c2nc3ccccc3n12`, for which the growth is -4.69% (active).

On to `Cc1ccc(Nc2nc(NCCO)c3ccccc3n2)cc1C`, for which the growth was 32.9%.

For `Fc1ccc2[nH]cc(-c3nc(-c4ccsc4)cs3)c2c1`, the growth is 69.6%.

Take `COc1ccc(N2CCN(C3=C(Cl)C(=O)C(C)=C(C)C3=O)CC2)cc1`: the growth is 74.1%.

In the case of `CC(C)N(CCOC(=O)Nc1ccccc1Cl)C(C)C`, the growth is 104%.

Turning to `Cc1cc2cc3cc(C)c(N(C)C)cc3[n+](C)c2cc1N(C)C`, the growth was 27.1%.

For the compound `C=C1C(=O)O[C@H]2[C@H]1CC/C(Cn1cc(-c3ccsc3)nn1)=C\CC[C@@]1(C)O[C@@H]21`, the growth is -56.8% (active).

In the case of `Cl.Fc1c[c-]c(-c2ccccn2)c(F)c1.[Pt].c1ccc([PH+](c2ccccc2)c2ccccc2[PH+](c2ccccc2)c2ccccc2)cc1`, the growth was -85.8% (active).

For `O=C(CSc1nnc(-c2cc(-c3ccc(Cl)cc3)nc3ccccc23)n1-c1ccccc1)Nc1ccc(Cl)cc1`, the growth was 110%.

Consider `O=S(=O)(O)c1ccc(F)cc1`, for which the growth was 122%.

For the compound `COc1cc(/C=C2\CCC/C(=C\c3cc(CN4CCCC4)c(O)c(OC)c3)C2=O)cc(CN2CCCC2)c1O`, the growth is 67.2%.

As for `NC(=O)c1nc2c([nH]c1=O)CCCC2`, the growth was 95%.

As for `Nc1c(Cl)cc(/C=C2\C=Cc3ccccc32)cc1Cl`, the growth is 97.9%.

As to `C=C(C)[C@@H]1CC[C@]2(C(=O)O)CC[C@]3(C)[C@H](CC[C@@H]4[C@@]5(C)CCC(NC(=O)c6cccc(OC(C)=O)c6OC(C)=O)C(C)(C)[C@@H]5CC[C@]43C)[C@@H]12` (stereo not given in full), the growth is -5.31% (active).

Regarding `CC(C)(C)OC(=O)NCc1ccc(CNc2c([N+](=O)[O-])cnc3ccccc23)cc1`, the growth is 22.2%.

Regarding `Clc1ccc(N2N=C(c3cccc(Nc4ccncc4)c3)CC2c2ccccc2)cc1` (stereo not given), the growth is 74.1%.

`C=C1C(=O)O[C@H]2[C@H]1CC/C(Cn1cc(CNCCc3c[nH]c4ccc(Cl)cc34)nn1)=C\CC[C@@]1(C)O[C@@H]21`: the growth was 19.6%.

For `COc1ccc2cc(-c3ccc(-c4ccc(C(=N)N)cc4)s3)ccc2c1`, the growth was 98.2%.

Take `CCC1(CC)NC(=O)c2c(c3ccc(Cl)c(Cl)c3n2C)C1C#N` (stereo not given): the growth was 106%.

Consider `CC1=NC(c2ccc(Cl)cc2)C2=C(N1)/C(=C/c1ccc(Cl)cc1)CCC2` (stereo not given), for which the growth was 75.8%.

On to `Cc1cc2c3c(cccc3c1)C(=O)c1ccccc1-2`, for which the growth is 63.7%.

Consider `CC[C@H](C)C(=O)O[C@H]1C[C@@H](C)C=C2C=C[C@H](C)[C@H](CC[C@@H]3C[C@@H](O)CC(=O)O3)[C@H]21`, for which the growth is 103%.

Regarding `COc1cc2nnn3c4ncccc4c(N=O)c3c2cc1OC`, the growth is -50.9% (active).

Regarding `COc1ccc2nc3cc(Cl)ccc3c(N3CCN(c4ccnc(Nc5ccc(F)cc5)n4)CC3)c2c1`, the growth was 63.8%.

`CC[Si](CC)(CC)OC1[C@@H](O[Si](CC)(CC)CC)[C@@H](CNC(=O)NC)O[C@H]1n1cnc2c(NC(=O)Nc3ccccc3)ncnc21` (stereo not given in full): the growth was 97.5%.

Turning to `COc1ccc2c(c1)c(CC(=O)[Se]CC(=O)O)c(C)n2C(=O)c1ccc(Cl)cc1`, the growth was 86.9%.
